Results published in PubChem BioAssay (Tox21).
“And” between values parts separate entries of the source, which are not always exact repeats. Identical values can stand only once. Inconclusive results are not listed. Where a structure was tested more than once in an assay, its records may differ in their call. The source made the active and inactive calls. Unless noted, calls follow the shape of the dose curve; as a rule, active = well fitted curve in the direction sought with a large enough effect in the repeat runs; inconclusive = weak or mixed curves; inactive = no such curve, though single readings can be large; an effect the other way counts as inactive or inconclusive. Starred links: 1 amine or outer side, 2 acyl side, 3 side chain; linkers in the order of their positions; H or OH if unused. Positions of bridges follow the written chain, without caps; N, C: chain ends. Non-standard residues stand in square brackets, D forms with d. Residues, ends and D or L forms follow the SMILES beside them. Chains are numbered I, II in the order given. Actinocin(9to1) = Cc1c2oc3c(C)ccc(C(=O)[*:1])c3nc-2c(C(=O)[*:2])c(N)c1=O; NMeV = CN[C@H](C(=O)O)C(C)C; Sar = CNCC(=O)O

How the values were obtained:
[1] = target: Luciferin 4-monooxygenase (Photinus pyralis) (UniProt P08659); assay: qHTS assay to identify small molecule inhibitors of firefly luciferase (AID 1224835); also: nearly all actives have a fitted effect of over 25% in size; also: potency is read from the fitted curve at half-maximal effect; as to activity change, negative = inhibition: series mostly up to about 120 µM
How it was run: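 Quantitative HTS format; KM concentrations of both substrates. Purified P. pyralis FLuc activity quantified from luminescence images.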

[2] = qHTS assay to identify small molecule agonists of the constitutive androstane receptor (CAR) signaling pathway - cell viability counter screen (AID 1224836); also: nearly all actives have a fitted effect of over 45% in size; also: potency is read from the fitted curve at half-maximal effect; as to viability change, negative = cytotoxic: series mostly up to about 92 µM
How it was run: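 Cell viability multiplexed with the CAR agonist screen: CellTiter-Fluor fluorescence after 23 hr at 37 C. HepG2-CYP2B6-hCAR cells got compounds at 15 concentrations with PK11195 at 0.75 uM final.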

[3] = qHTS assay to identify small molecule antagonists of the constitutive androstane receptor (CAR) signaling pathway - cell viability counter screen (AID 1224837); also: nearly all actives have a fitted effect of over 45% in size; also: potency is read from the fitted curve at half-maximal effect; as to activity change, negative = cytotoxicity: series mostly up to about 92 µM
How it was run: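 To flag cytotoxic false antagonists, HepG2 hCAR/CYP2B6-2.2kb cells were treated 23 hr with 15-concentration compound series and 50 nM CITCO at 37 C/5% CO2; CellTiter-Fluor fluorescence was the measured end point.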

[4] = target: Nuclear receptor subfamily 1 group I member 3 (Homo sapiens) (UniProt Q14994); assay: qHTS assay to identify small molecule antagonists of the constitutive androstane receptor (CAR) signaling pathway (AID 1224838);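 also: HepG2 cells stably expressing hCAR with CYP2B6 luciferase reporter stimulated by CITCO; nearly all actives have a fitted effect of over 40% in size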; also: potency is read from the fitted curve at half-maximal effect
How it was run: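 Human hepatoma HepG2 cells expressing hCAR and a CYP2B6 promoter (2.2 kb) luciferase construct; compound titration (15 points) with 50 nM CITCO final, 24 h at 37 C/5% CO2; luminescence via ONE-Glo after 30 min at room temperature.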

[5] = target: Nuclear receptor subfamily 1 group I member 3 (Homo sapiens) (UniProt Q14994); assay: qHTS assay to identify small molecule agonists of the constitutive androstane receptor (CAR) signaling pathway (AID 1224839); also: nearly all actives have a fitted effect of over 15% in size; also: potency is read from the fitted curve at half-maximal effect;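 as to activation: HepG2 cells stably carrying human CAR and a CYP2B6 luciferase reporter; series mostly up to about 92 µM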
How it was run: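 Luminescent ONE-Glo read-out after 24 hr, 37 C exposure of double-stable HepG2-CYP2B6-hCAR reporter cells to a 15-point compound series, in the presence of 0.75 uM PK11195 (final).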

[6] = target: Thyrotropin receptor (Homo sapiens) (UniProt P16473); assay: qHTS assay to identify small molecule agonists of the thyroid stimulating hormone receptor (TSHR) signaling pathway (AID 1224843; calls by dose curve; also: nearly all actives have a fitted effect of over 45% in size; also: potency is read from the fitted curve at half-maximal effect)
How it was run: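 Compounds are titrated over 15 concentrations, in triplicate, onto TSHR-HEK293 cells seeded at 800/well. Plates sit 30 min at room temperature before cAMP-d2 and anti-cAMP cryptate are added; signal is read after a further hour.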

[7] = qHTS assay to identify small molecule agonists of the hypoxia (HIF-1) signaling pathway - cell viability counter screen (AID 1224844; calls by dose curve; also: nearly all actives have a fitted effect of over 50% in size; also: potency is read from the fitted curve at half-maximal effect)
How it was run: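 HRE-bla ME-180; 0.5% dFBS; cpd 17 h, 37C, 5% CO2; CellTiter-Glo lum., 30 min RT, post-FRET read, same wells.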

[8] = qHTS assay to identify small molecule antagonists of the estrogen related receptor signaling pathway with the pleiotropic PPARgamma coactivator (PGC) from Tox21 10K library - cell viability counter screen (AID 1224840; active = well fitted cell-killing curve with a large enough effect in the repeat runs, not every such curve was filed as active; also: nearly all actives have a fitted effect of over 40% in size; also: potency is read from the fitted curve at half-maximal effect)
How it was run: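 Seeded PGC/ERR cells (2,000/well, 6 h, 37 C/5% CO2) get compound by pin tool; 17.5 h incubation at 37 C; CellTiter-Fluor added, 30 min, fluorescence measured.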

[9] = qHTS assay to identify small molecule antagonists of the estrogen related receptor signaling pathway with the pleiotropic PPARgamma coactivator (PGC) from Tox21 10K library (AID 1224841; call rule not given here; also: actives are mostly falling curves and most rising ones were filed inactive; nearly all actives have a fitted effect of over 50% in size; also: potency is read from the fitted curve at half-maximal effect; as to activity, negative = inhibition: series mostly up to about 92 µM)
How it was run: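 Test chemicals dissolved in DMSO were applied to pre-incubated (6 h) PGC/ERR cells at 2,000 cells/well for an 18 h, 37 C treatment; reporter luminescence was then read using One-Glo.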

[10] = qHTS assay to identify small molecule agonists of the estrogen related receptor signaling pathway with the pleiotropic PPARgamma coactivator (PGC) from Tox21 10K library (AID 1224842); also: nearly all actives have a fitted effect of over 15% in size
How it was run: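 PGC/ERR reporter cells (NTP line) were seeded 2,000 per well, rested 6 h at 37 C/5% CO2, then pin-dosed with compounds in DMSO for 18 h at 37 C; luciferase read by One-Glo luminescence after 30 min at room temperature.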
% is scaled to controls: 0 for no effect and ±100 for the full control effect.

Thyrotropin receptor (Homo sapiens), sequence (P16473 whole entry, looked up): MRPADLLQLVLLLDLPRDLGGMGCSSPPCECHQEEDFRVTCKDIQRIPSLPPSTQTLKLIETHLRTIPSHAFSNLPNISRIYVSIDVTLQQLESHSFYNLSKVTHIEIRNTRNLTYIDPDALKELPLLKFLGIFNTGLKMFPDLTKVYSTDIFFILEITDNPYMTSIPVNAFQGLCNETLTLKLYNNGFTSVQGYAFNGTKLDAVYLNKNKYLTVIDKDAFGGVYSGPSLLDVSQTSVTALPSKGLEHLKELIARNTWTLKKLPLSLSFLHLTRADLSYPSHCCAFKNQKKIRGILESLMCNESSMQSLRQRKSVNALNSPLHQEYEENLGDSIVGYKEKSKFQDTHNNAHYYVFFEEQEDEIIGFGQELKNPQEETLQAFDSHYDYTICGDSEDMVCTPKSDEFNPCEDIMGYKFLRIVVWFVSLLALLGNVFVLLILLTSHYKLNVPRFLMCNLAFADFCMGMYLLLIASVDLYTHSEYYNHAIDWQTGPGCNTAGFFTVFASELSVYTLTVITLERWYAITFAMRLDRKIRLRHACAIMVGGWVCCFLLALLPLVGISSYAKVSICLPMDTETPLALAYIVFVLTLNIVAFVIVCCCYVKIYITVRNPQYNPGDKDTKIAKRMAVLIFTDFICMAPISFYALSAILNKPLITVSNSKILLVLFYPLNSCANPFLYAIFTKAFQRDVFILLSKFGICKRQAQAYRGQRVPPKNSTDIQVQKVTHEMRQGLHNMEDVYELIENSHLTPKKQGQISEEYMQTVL
Nuclear receptor subfamily 1 group I member 3 (Homo sapiens), sequence (Q14994 whole entry, looked up): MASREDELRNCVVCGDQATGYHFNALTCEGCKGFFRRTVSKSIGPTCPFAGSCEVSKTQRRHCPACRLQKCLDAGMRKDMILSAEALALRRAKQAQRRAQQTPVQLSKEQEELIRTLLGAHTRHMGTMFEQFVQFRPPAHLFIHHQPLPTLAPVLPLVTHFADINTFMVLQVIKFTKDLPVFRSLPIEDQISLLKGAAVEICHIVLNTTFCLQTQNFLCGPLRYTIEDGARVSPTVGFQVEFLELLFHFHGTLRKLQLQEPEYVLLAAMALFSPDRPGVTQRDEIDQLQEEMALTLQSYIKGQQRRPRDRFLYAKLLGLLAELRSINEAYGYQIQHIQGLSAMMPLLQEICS
Luciferin 4-monooxygenase (Photinus pyralis), sequence (P08659 whole entry, looked up): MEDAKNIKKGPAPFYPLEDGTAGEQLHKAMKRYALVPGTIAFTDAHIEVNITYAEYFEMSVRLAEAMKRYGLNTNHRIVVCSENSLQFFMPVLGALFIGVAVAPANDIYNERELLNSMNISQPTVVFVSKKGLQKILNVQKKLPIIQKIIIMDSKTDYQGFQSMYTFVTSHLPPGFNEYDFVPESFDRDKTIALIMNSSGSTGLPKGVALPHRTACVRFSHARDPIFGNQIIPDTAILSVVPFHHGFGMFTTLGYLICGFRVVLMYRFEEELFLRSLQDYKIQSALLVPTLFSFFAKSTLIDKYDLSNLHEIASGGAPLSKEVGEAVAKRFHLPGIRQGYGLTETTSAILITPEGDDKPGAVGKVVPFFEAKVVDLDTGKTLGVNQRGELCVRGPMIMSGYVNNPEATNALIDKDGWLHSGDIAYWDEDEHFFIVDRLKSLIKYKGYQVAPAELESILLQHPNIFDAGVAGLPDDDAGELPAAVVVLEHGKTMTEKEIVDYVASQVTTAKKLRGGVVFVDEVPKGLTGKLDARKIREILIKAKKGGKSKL

Oc1c(Cl)cc(Cl)c(Cl)c1Cc1c(O)c(Cl)cc(Cl)c1Cl
15.3 µM (active) and inactive: Potency [6]
inactive: Potency [1] | Potency [5]
active: Potency [2] 7.67 µM | Potency [3] 9.44 µM | Potency [4] 10.8 µM and 10.9 µM and 9.44 µM | Potency [7] 19.4 µM and 19.5 µM

COc1cc(C(=S)N2CCOCC2)ccc1O
inactive: Potency [1] | Potency [2] | Potency [3] | Potency [5] | Potency [8] | Potency [9] | Potency [10] | Potency [6] | Potency [7]

CCCCC(CC)COC(=O)CC(C(=O)OCC(CC)CCCC)S(=O)(=O)O (stereo unspecified)
inactive: Potency [1] | Potency [2] | Potency [3] | Potency [5] | Potency [8]
active: Potency [7] 26.5 µM and 21.9 µM

CCC(CO)(CO)COCC(CC)(CO)CO
inactive: Potency [1] | Potency [2] | Potency [3] | Potency [5] | Potency [8] | Potency [9] | Potency [10] | Potency [6] | Potency [7]

CCC(C)(Oc1ccc(C2(c3ccc(OC(C)(CC)C(=O)O)cc3)CCCCC2)cc1)C(=O)O (stereo unspecified)
inactive: Potency [1] | Potency [2] | Potency [3] | Potency [5] | Potency [8] | Potency [9] | Potency [10] | Potency [6] | Potency [7]

O=C(O)c1cccc(C(=O)O)c1
inactive: Potency [1] | Potency [2] | Potency [3] | Potency [8] | Potency [6] | Potency [7]

NC(N)=Nc1nc(CSCC/C(N)=N/S(N)(=O)=O)cs1
inactive: Potency [1] | Potency [2] | Potency [3] | Potency [8] | Potency [9] | Potency [10] | Potency [7]

NC(N)=NC(=O)Cc1c(Cl)cccc1Cl
inactive: Potency [1] | Potency [2] | Potency [3] | Potency [5] | Potency [8] | Potency [9] | Potency [10] | Potency [6] | Potency [7]

c1ccc2c(c1)-c1cccc3c1c-2cc1ccccc13
active: Potency [1] 7.1 µM | Potency [5] 21.2 µM and 17.2 µM | Potency [7] 33.9 µM
inactive: Potency [2] | Potency [3] | Potency [4] | Potency [8]

Cc1c2oc3c(C)ccc(C(=O)N[C@@H]4C(=O)N[C@H](C(C)C)C(=O)N5CCC[C@H]5C(=O)N(C)CC(=O)N(C)[C@@H](C(C)C)C(=O)O[C@@H]4C)c3nc-2c(C(=O)N[C@@H]2C(=O)N[C@H](C(C)C)C(=O)N3CCC[C@H]3C(=O)N(C)CC(=O)N(C)[C@@H](C(C)C)C(=O)O[C@@H]2C)c(N)c1=O (I: T[dV]P[Sar][NMeV] / II: T[dV]P[Sar][NMeV]; ester I:1-I:C, II:1-II:C; linker I:N-II:N via Actinocin(9to1))
inactive: Potency [1] | Potency [5] | Potency [7]
active: Potency [2] 0.0133 µM | Potency [3] 7.5 nM and 33.5 nM | Potency [4] 1 nM | Potency [8] 0.266 µM

CCCCCCCCCCCCCCCCCl
inactive: activity change, negative = inhibition [1] 0.302% [at 23.6 µM] | viability change, negative = cytotoxic [2] -1.15% [at 19 µM] | activity change, negative = cytotoxicity [3] -1.23% [at 19 µM] | activation [5] -1.81% [at 19 µM] | viability change, negative = cytotoxic [8] 6.02% [at 19 µM] | activity, negative = inhibition [9] 65% [at 19 µM] | activation [10] 5.12% [at 19 µM] | activation [6] 0.927% [at 19 µM] | activity change, negative = cytotoxicity [7] 8.74% [at 15.8 µM]

c1cc(C(c2ccc(OCC3CO3)cc2)C(c2ccc(OCC3CO3)cc2)c2ccc(OCC3CO3)cc2)ccc1OCC1CO1 (stereo unspecified)
active: Potency [1] 16.5 µM
79.8 µM (active) and inactive: Potency [9]
inactive: Potency [2] | Potency [3] | Potency [4] | Potency [8] | Potency [10] | Potency [6] | Potency [7]

CC1COC(=O)O1 (stereo unspecified)
inactive: Potency [1] | Potency [2] | Potency [3] | Potency [5] | Potency [8] | Potency [9] | Potency [10] | Potency [6] | Potency [7]

BrC1CCC(Br)C(Br)CCC(Br)C(Br)CCC1Br (stereo unspecified)
inactive: Potency [1] | Potency [2] | Potency [3] | Potency [5] | Potency [10] | Potency [7]
active: Potency [9] 30.5 µM

O=C(OCc1ccccc1)c1ccc(O)cc1
inactive: Potency [2] | Potency [3] | Potency [5] | Potency [8] | Potency [6] | Potency [7]
active: Potency [1] 31.7 µM and 15.5 µM

[Cl][In]([Cl])[Cl]
inactive: Potency [2] | Potency [3] | Potency [4] | Potency [5] | Potency [8] | Potency [7]
active: Potency [1] 36.6 µM and 39.9 µM

CC(C)(C)c1ccccc1
inactive: Potency [1] | Potency [2] | Potency [3] | Potency [5] | Potency [8] | Potency [9] | Potency [10] | Potency [6] | Potency [7]

CC(=O)CC(C)=O
inactive: Potency [1] | Potency [2] | Potency [3] | Potency [8] | Potency [9] | Potency [10] | Potency [6] | Potency [7]

CC(C(O)c1ccc(O)cc1)N1CCC(Cc2ccccc2)CC1 (stereo unspecified)
inactive: Potency [1] | Potency [2] | Potency [3] | Potency [8] | Potency [9] | Potency [10] | Potency [7]

CCN(CC)C(=O)Nc1ccc(OCC(O)CNC(C)(C)C)c(C(C)=O)c1 (stereo unspecified)
inactive: Potency [1] | Potency [2] | Potency [3] | Potency [5] | Potency [8] | Potency [9] | Potency [10] | Potency [6] | Potency [7]

C=C(C)C1CC=C(C)C(OC(C)=O)C1 (stereo unspecified)
inactive: Potency [1] | Potency [2] | Potency [3] | Potency [8] | Potency [9] | Potency [10] | Potency [6] | Potency [7]

Oc1ccc(Cl)cc1Cc1cc(Cl)ccc1O
active: Potency [8] 24.8 µM
inactive: Potency [1] | Potency [2] | Potency [3] | Potency [5] | Potency [6]
54.9 µM (active) and inactive: Potency [7]

CC(=O)CC(=O)Nc1ccc2[nH]c(=O)[nH]c2c1
inactive: Potency [1] | Potency [2] | Potency [3] | Potency [5] | Potency [8] | Potency [9] | Potency [10] | Potency [6] | Potency [7]
